Screens deposited in PubChem BioAssay by Sanford-Burnham Center for Chemical Genomics.
PHOSPHO1 block = blocks human PHOSPHO1 phosphatase activity. Q8TCT1. recombinant PHOSPHO1, absorbance phosphatase assay. inhibition, % at 13.3 µM. 290,000 tested, 1.1% active. AID 1565; in the data active = inhibition above about 60%
Target sequence (Q8TCT1 whole entry, looked up): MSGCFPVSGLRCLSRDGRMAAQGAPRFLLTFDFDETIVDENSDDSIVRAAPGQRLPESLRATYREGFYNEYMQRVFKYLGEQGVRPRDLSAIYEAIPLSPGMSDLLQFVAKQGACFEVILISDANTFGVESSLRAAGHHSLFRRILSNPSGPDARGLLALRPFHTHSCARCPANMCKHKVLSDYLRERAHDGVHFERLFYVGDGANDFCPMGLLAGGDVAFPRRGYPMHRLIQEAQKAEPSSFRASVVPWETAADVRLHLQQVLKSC
p-CIP stab down = p/CIP protein destabilization | Q05BA5 | F442A p/CIP-EGFP cells, EGFP fluorescence, 16 h | decrease of EGFP signal, % at 10 µM | 290,000 tested, 0.01% active | AID 1984;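 active = EGFP signal decrease of at least 30% at 10 µM or well 3 SD below plate mean, unless failing retest; inactive = the rest, including hits failing retest or dose response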
NadD inh = blocks S. aureus nicotinate mononucleotide adenylyltransferase. purified NadD enzyme, colorimetric absorbance read-out. inhibition, % at 20 µM. 360,000 tested, 0.78% active. AID 602399; in the data active = inhibition above about 26%
UBC9 SUMO inh = SUMOylation inhibition; 290,000 tested, 0.36% active; P63279; HTRF SUMOylation assay, SAE1/SAE2 + UBC9, in vitro; inhibition, % at 35 µM; in the data active = inhibition above about 50%, passing the limit was not always enough
Target sequence (P63279 whole entry, looked up): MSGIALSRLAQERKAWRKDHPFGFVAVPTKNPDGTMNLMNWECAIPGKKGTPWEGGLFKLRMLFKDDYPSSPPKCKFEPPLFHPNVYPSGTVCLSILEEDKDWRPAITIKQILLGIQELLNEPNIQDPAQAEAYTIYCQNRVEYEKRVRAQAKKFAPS
NadD inh conf = NadD (S. aureus) inhibition, single concentration confirmation; inhibition, % at 20 µM; 2,000 tested, 13% active; shares compounds with NadD inh; purified S. aureus NadD, colorimetric enzyme assay; in the data active = inhibition mostly above about 42%, no sharp cut-off; inactive = mostly below about 42%
Of the large screens only hits and unclear results are named; the others gave an inactive call (follow-up assays come after a bar, where shown). Only some compounds are listed: those with a hit (about 1.8% of all), similar ones and a draw of the others.

CCOC(=O)c1c(-c2ccccc2)csc1NC(=O)/C(C#N)=C\c1ccc(O)c(OC)c1	NadD inh 35 (no result: PHOSPHO1 block, p-CIP stab down, UBC9 SUMO inh) | NadD inh conf inactive
Cc1ccc(-n2nc3c(c2NC(=O)/C=C\c2ccc4c(c2)OCO4)CSC3)cc1	NadD inh 41.5 | NadD inh conf 61.9
O=C(NC1CC1)C1CCN(S(=O)(=O)c2cc(Cl)ccc2Cl)CC1	none
COc1cc(-c2ccc(Nc3ccccc3C(=O)O)c(OC)c2)ccc1Nc1ccccc1C(=O)O	NadD inh 50.3, UBC9 SUMO inh inconclusive | NadD inh conf inactive
c1ccc2c(c1)ncn2Cc1nnc2sc(-c3ccncc3)nn12	none
Cc1ccc(S(=O)(=O)Nc2ccc(Nc3nccn4c(-c5ccccc5Oc5ccccc5)cnc34)cc2)cc1	NadD inh 36 (no result: PHOSPHO1 block, p-CIP stab down, UBC9 SUMO inh) | NadD inh conf 64
Cc1ccc(-c2nc3ccccc3[nH]2)cc1NC(=O)c1ccco1	none
Nc1cc(=O)[nH]c(SCC(=O)N2N=C(c3ccc4ccccc4c3)CC2c2ccccc2)n1 (centres undefined)	NadD inh 40 | NadD inh conf inactive
CCOC(=O)CCc1c(C)c2ccc(OCC)c(C)c2oc1=O	none (no result: NadD inh)
NC(=S)N/N=C/c1ccc(-c2ccc(Cl)c(Cl)c2)o1	PHOSPHO1 block 81, NadD inh 39 | NadD inh conf inactive
N#CC(c1nc2ccccc2nc1N1CCCC1)S(=O)(=O)c1ccccc1 (centres undefined)	none
c1cnc2ccc(-n3ccnc3)cc2c1	none (no result: PHOSPHO1 block, p-CIP stab down, UBC9 SUMO inh)
Cc1ccc(C2C=CC(C#N)=CN2Cc2ccccc2)cc1 (centres undefined)	none (no result: PHOSPHO1 block, p-CIP stab down, UBC9 SUMO inh)
S=c1[nH]nc(-c2cc(-c3ccsc3)n[nH]2)n1-c1cccc2ccccc12	NadD inh 32 | NadD inh conf inactive
CC(C)C[C@@H](CN1CCC[C@@H]1CN1C(=S)NC[C@@H]1Cc1ccc(O)cc1)N1C[C@H](Cc2ccc(O)cc2)N(CCc2ccccc2)C1=S	NadD inh 39.7 (no result: PHOSPHO1 block, p-CIP stab down, UBC9 SUMO inh) | NadD inh conf inactive
CC(C)C[C@@H](CN1CCCC1CN1C(=S)NC[C@@H]1Cc1ccccc1)N1C[C@H](Cc2ccc(O)cc2)N(CCc2ccccc2)C1=S (some centres undefined)	NadD inh 45.2 (no result: PHOSPHO1 block, p-CIP stab down, UBC9 SUMO inh) | NadD inh conf inactive
O=C(C[C@H]1C[C@H](C(=O)N2CCCCC2)[C@@]2(CCc3ccccc3)c3[nH]c4cc(-c5ccco5)ccc4c3CCN2C1=O)NCCC1=CCCCC1	NadD inh 56 (no result: PHOSPHO1 block, p-CIP stab down, UBC9 SUMO inh) | NadD inh conf inactive
CSc1nc(SCC(=O)O)c2sc3nc(-c4ccccc4)c4c(c3c2n1)CCC4	NadD inh 28 | NadD inh conf inactive
CCc1nc2ccc(C(=O)N3CCN(S(=O)(=O)CC)CC3)cn2c1N(CC)CCN(C)C	none (no result: PHOSPHO1 block, p-CIP stab down, UBC9 SUMO inh)
O=C(/C=C/[C@H]1O[C@@H](n2ccc(=O)[nH]c2=O)[C@H](O)[C@@H]1O)NC(c1ccccc1)c1ccccc1	none (no result: PHOSPHO1 block, p-CIP stab down, UBC9 SUMO inh)
CCOc1ccc(C(=O)N/N=C/c2ccc(-c3ccc(S(=O)(=O)Nc4ncccn4)cc3)o2)cc1	NadD inh 32.5 | NadD inh conf 52.8
COc1ccccc1CNc1nc(Nc2cccc(-c3cnco3)c2)c2sccc2n1	NadD inh 40 (no result: PHOSPHO1 block, p-CIP stab down, UBC9 SUMO inh) | NadD inh conf inactive
Cc1ccc(-c2nc3ccccc3[nH]2)cc1NC(=O)c1sc2cc(Cl)ccc2c1Cl	NadD inh 29.3 | NadD inh conf inactive
Cn1c(=O)c2c([nH]c(=S)n2Cc2ccc(Cl)cc2)n(C)c1=O	NadD inh 32 | NadD inh conf inactive
CN(C)c1ccc(C(CN)c2c[nH]c3ccccc23)cc1 (centres undefined)	NadD inh 31 | NadD inh conf inactive
COCCN1C[C@@H](CO)O[C@@H](n2cnc3c(NC4CC4)ncnc32)C1	none (no result: PHOSPHO1 block, p-CIP stab down, UBC9 SUMO inh)
Cc1ccc(NC(=O)CN2C(=O)S/C(=C\c3cccn3-c3cccc(C(=O)O)c3)C2=O)c(C)c1	PHOSPHO1 block 102, NadD inh 40, UBC9 SUMO inh 83 | NadD inh conf inactive
Cc1ccc(Nc2nnc(SCC(O)=C(C#N)c3nc4ccccc4[nH]3)s2)c(C)c1	NadD inh 30.5 (no result: PHOSPHO1 block, p-CIP stab down, UBC9 SUMO inh) | NadD inh conf 60.1
CCN(CC)S(=O)(=O)c1cc(NC(=O)CNc2cccc(S(=O)(=O)N3CCOCC3)c2)ccc1C	none (no result: PHOSPHO1 block, p-CIP stab down, UBC9 SUMO inh)
CC[C@]12c3[nH]c4cc(CCC(=O)N(C)C)ccc4c3CCN1C(=O)[C@@H](CC(=O)NCCC1=CCCCC1)C[C@@H]2C(=O)N1CCN(C(=O)c2ccco2)CC1	none (no result: PHOSPHO1 block, p-CIP stab down, UBC9 SUMO inh)
Cc1cccc(CNC(=O)C2CCC(=O)N(CCCc3ccccc3)C2)c1 (centres undefined)	none (no result: PHOSPHO1 block, p-CIP stab down, UBC9 SUMO inh)
CCCCn1c(-c2ccc(C(C)(C)C)cc2)nc2cc3[nH]c(=O)c(C(C)C)nc3cc21	NadD inh 36 | NadD inh conf inactive
CC(=O)C1=C(C)NC(SCC(=O)c2ccc(F)cc2)=C(C#N)C1c1ccco1 (centres undefined)	none
O=C(COc1ccc(S(=O)(=O)N2CCOCC2)cc1)N1CCc2ccccc2C1	none
COc1ccccc1-n1cc(C(=O)c2cc(Cl)ccc2O)cc(C#N)c1=O	none
Cc1cccc(NC(=O)CSc2nnc(CNC(=O)c3ccco3)n2C)c1	none
O=C(Nc1ccc(C2=NCCN2)cc1)c1ccc(C(=O)Nc2ccc(C3=NCCN3)cc2)c([N+](=O)[O-])c1	NadD inh 50 | NadD inh conf inactive
CN(CC(=O)Nc1c(Cl)cccc1Cl)C(=O)CCC1CCCC1	none
Cc1cc(-c2csc(N)n2)c(C)n1Cc1ccco1	PHOSPHO1 block 61, NadD inh 31 | NadD inh conf inactive
COc1ccccc1C(=O)N1CCN(C(=O)c2oc3c(C)c(C)ccc3c2C)CC1	none (no result: PHOSPHO1 block, p-CIP stab down, UBC9 SUMO inh)
O=C(C[C@H]1C[C@H](C(=O)N2CCCCC2)[C@@]2(CCc3ccccc3)c3[nH]c4cc(-c5ccco5)ccc4c3CCN2C1=O)NCc1cccc(C(F)(F)F)c1	NadD inh 54 (no result: PHOSPHO1 block, p-CIP stab down, UBC9 SUMO inh) | NadD inh conf inactive
O=C(NC1CCCC1)c1cc(S(=O)(=O)N2CCCC2)ccc1Cl	none
Oc1ccc(Nc2nc(-c3cccs3)cs2)cc1	NadD inh 33.3 | NadD inh conf 61.7
Cc1ccc(C(=O)Nc2cccc([N+](=O)[O-])c2)cc1S(=O)(=O)Nc1ccc(NC(=O)c2ccccc2)cc1	NadD inh 42 | NadD inh conf 38
O=C(Nc1ccccc1F)c1ccc2sc([C@H]3C[C@H](O)[C@@H](CO)O3)nc2c1	none (no result: PHOSPHO1 block, p-CIP stab down, UBC9 SUMO inh)
O=C(c1cc2ccccc2oc1=O)N(c1ccccc1)C1C=CS(=O)(=O)C1 (centres undefined)	none
OCC1OC(c2ccc(OCc3ccccc3)cc2OCc2ccccc2)C(O)C1O (centres undefined)	none (no result: PHOSPHO1 block, p-CIP stab down, UBC9 SUMO inh)
COc1cc(CNc2ncnc3c2ncn3[C@H]2CN(Cc3ccccc3)C[C@@H](COC(C)=O)O2)cc(OC)c1OC	none (no result: PHOSPHO1 block, p-CIP stab down, UBC9 SUMO inh)
Cc1ccc([C@@H]2CC=C(C(=O)O)[C@H](c3ccc(F)cc3)N2S(=O)(=O)c2ccccc2C)cc1	NadD inh 42 (no result: PHOSPHO1 block, p-CIP stab down, UBC9 SUMO inh) | NadD inh conf inactive
Cc1ccc(C(C)(C)C)cc1S(=O)(=O)N1CCC(C(=O)N2CCN(c3ccc(O)cc3)CC2)CC1	NadD inh 67 (no result: PHOSPHO1 block, p-CIP stab down, UBC9 SUMO inh) | NadD inh conf inactive
Cc1ccc(S(=O)(=O)Nc2ccc(Nc3nccn4c(-c5ccc6ccccc6c5)cnc34)cc2)cc1	NadD inh 41 (no result: PHOSPHO1 block, p-CIP stab down, UBC9 SUMO inh) | NadD inh conf 53
COCCNC(=O)C1(C)CCN(C(=O)c2nc(C)oc2C)C1 (centres undefined)	none (no result: PHOSPHO1 block, p-CIP stab down, UBC9 SUMO inh)
